In PubChem BioAssay (NCATS):
Results filed as inconclusive are left out. Active and inactive are the calls of the source. Unless noted, calls come from the whole dose curve; as a rule, active = well fitted curve in the direction sought with a large enough effect; inconclusive = small, poorly fitted or top-dose-only effect, or another doubt; inactive = no such curve, though single readings can be large; an effect the other way counts as inactive or inconclusive.

Experiments:
[1] = target: T1, Hexokinase-4 (Homo sapiens) + Glucokinase regulatory protein (Homo sapiens) (UniProt P35557+Q14397); experiment: qHTS assay for inhibitors of recombinant human GCK-GKRP interaction: Diaphorase-coupled assay (AID 743205)
T1 sequence (P35557 whole entry, looked up): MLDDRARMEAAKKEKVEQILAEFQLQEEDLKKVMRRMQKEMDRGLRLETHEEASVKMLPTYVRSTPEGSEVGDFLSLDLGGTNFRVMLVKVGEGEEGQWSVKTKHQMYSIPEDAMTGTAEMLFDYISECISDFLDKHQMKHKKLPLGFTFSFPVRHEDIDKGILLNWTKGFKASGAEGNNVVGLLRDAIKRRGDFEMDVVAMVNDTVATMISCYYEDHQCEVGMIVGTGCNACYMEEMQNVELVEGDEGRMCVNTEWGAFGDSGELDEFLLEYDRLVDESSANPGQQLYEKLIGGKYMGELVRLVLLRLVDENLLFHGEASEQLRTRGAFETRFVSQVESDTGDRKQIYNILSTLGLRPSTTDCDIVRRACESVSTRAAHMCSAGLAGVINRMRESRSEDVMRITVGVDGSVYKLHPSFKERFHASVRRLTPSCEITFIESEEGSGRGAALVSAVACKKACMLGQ
T1 sequence (Q14397 whole entry, looked up): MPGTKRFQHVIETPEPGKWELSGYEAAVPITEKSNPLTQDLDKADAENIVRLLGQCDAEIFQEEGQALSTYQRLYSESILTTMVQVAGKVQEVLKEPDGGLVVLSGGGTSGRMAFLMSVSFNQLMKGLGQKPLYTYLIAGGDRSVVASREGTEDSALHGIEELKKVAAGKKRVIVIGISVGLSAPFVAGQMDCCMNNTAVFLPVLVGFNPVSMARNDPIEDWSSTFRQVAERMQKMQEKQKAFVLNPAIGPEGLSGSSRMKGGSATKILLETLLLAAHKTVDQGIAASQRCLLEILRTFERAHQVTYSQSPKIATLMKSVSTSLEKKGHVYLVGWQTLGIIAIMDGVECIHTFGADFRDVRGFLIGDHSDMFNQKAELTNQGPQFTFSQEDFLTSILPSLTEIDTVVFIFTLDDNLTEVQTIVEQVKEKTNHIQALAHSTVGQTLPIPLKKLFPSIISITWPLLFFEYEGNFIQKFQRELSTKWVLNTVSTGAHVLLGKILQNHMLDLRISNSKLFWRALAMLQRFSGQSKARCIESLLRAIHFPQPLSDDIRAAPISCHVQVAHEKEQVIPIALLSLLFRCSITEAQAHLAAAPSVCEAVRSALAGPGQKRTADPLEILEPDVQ
In short: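 Signal derives from resorufin generated by diaphorase, linked to GCK turnover of glucose (5 mM) and ATP (0.4 mM). Enzyme complex was added after a 20-minute compound preincubation and monitored for 30 minutes.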

[2] = target: T1, Hexokinase-4 (Homo sapiens) + Glucokinase regulatory protein (Homo sapiens); experiment: qHTS assay for inhibitors of recombinant human GCK-GKRP interaction: ADP-Glo assay (AID 743206);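 note: plate controls were DMSO plus enzyme for no effect and no enzyme for full effect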
In short: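 Pin-transferred compounds meet a 15 nM GST-GCK/15 nM FLAG-GKRP/2 uM S6P mix (dispense concentrations). ATP is then added to 0.4 mM final with 5 mM glucose, and the reaction runs 60 min at room temperature. ADP is quantified luminescently.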

[3] = target: T1, Hexokinase-4 (Homo sapiens) + Glucokinase regulatory protein (Homo sapiens); experiment: qHTS assay for inhibitors of recombinant human GCK-GKRP interaction: HTRF assay (AID 743207);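 note: 0% = DMSO with GCK present and -100% = DMSO wells lacking GCK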
In short: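 Titration screening format: recombinant GST-GCK and FLAG-GKRP at 5 nM, S6P at 2 uM, labelled anti-tag antibodies, 60 min at RT, dual-wavelength HTRF readout.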

[4] = qHTS Assay for Identifying Gametocytocidal Compounds (AID 743244);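 note: % is set by controls: 0 for no effect and ±100 for the full control effect; actives lower the fluorescent signal which means gametocytes are killed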; conditions: P. falciparum 3D7 stage III-V gametocytes, alamarBlue, 72 h; max response: hits give low values
In short: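 3D7 gametocytes, stages III–V, 20,000/well; cpd 72 h, 37 °C/5% CO2; + alamarBlue 24 h; fluor. Ex 525/Em 598.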

[5] = qHTS assay for measurement of the activity of small molecule inhibitors on Zika virus induced Caspase-3 activity in human iPSC derived neural progenitor cells (hNPCs) (AID 1224857); note: % of control where 0% means no effect; nearly all actives have a fitted effect of over 65% in size
In short: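 Cells were plated at 350 per well and grown 16 to 20 hours. Compound pretreatment lasted one hour, after which ZIKV (2 FFU/cell) was added for 6 hours. Percent inhibition was normalized between uninfected and infected controls.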

[6] = qHTS assay for measurement of the activity of small molecule inhibitors on Zika virus induced Caspase-3 activity in human astrocytoma cells (AID 1224859);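 note: plate controls were ZIKV-infected untreated cells for no effect and uninfected cells for full effect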
In short: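 Percent inhibition of virus-induced caspase-3/7 signal is calculated against uninfected and ZIKV-infected control cells. Cells are SNB-19, infected at 2 FFU/cell for 6 h after 1 h compound exposure.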

[7] = Natriuretic polypeptide receptor (hNpr1) antagonism - Pilot counterscreen GloSensor control cell line (AID 1347045; calls by dose curve; note: potency is the fitted concentration of half-maximal effect)
In short: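 Cells were first seeded and incubated overnight at 37C, then loaded with 2% GloSensor substrate for 2 h. Compounds were added for 30 min at room temperature, followed by a baseline read, 50 uM SNP and a final read after 20 min.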

[8] = target: Atrial natriuretic peptide receptor 1 (Homo sapiens) (UniProt P16066); experiment: Natriuretic polypeptide receptor (hNpr1) antagonism - Pilot screen (AID 1347049; calls by dose curve;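 note: HEK293 cells with hNpr1 and GloSensor cGMP luciferase stimulated by 0.1 nM hNppA; agonist-evoked cGMP luminescence read 20 min after hNppA addition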; note: potency is the fitted concentration of half-maximal effect)
Sequence of Atrial natriuretic peptide receptor 1 (Homo sapiens) (P16066 whole entry, looked up): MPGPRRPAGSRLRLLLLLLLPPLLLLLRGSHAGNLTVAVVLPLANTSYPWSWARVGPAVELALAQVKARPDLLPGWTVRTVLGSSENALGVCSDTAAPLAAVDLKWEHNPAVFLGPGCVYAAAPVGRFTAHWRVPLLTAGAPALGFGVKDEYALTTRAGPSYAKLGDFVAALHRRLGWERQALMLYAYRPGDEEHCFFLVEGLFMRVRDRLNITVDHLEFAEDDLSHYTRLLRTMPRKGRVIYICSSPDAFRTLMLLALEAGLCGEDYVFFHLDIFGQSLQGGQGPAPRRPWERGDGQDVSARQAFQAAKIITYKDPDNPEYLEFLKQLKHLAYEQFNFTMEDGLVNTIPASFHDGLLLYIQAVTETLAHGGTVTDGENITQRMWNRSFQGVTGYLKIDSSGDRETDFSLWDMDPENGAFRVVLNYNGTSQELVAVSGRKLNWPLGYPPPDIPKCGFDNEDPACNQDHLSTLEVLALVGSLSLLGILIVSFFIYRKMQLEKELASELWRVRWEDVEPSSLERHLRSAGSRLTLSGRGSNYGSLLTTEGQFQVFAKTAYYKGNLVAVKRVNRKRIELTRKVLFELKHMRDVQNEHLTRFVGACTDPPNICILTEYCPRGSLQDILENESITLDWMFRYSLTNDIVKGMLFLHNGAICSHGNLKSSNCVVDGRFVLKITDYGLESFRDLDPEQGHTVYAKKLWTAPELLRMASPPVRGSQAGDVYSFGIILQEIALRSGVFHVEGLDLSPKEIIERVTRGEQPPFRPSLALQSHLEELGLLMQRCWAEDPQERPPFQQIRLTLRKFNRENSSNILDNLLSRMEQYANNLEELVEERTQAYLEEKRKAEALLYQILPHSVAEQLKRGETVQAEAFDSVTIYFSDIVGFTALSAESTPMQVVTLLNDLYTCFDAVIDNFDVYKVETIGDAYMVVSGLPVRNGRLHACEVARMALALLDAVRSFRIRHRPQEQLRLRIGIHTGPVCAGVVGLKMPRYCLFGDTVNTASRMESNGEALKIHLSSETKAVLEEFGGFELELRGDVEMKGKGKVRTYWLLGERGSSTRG
In short: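 Receptor antagonism read as cGMP-dependent luminescence in hNpr1/pGS-40F HEK293 cells: pre-read after 30 min compound exposure, post-read 20 min after hNppA agonist at 0.1 nM final, all at room temperature, protected from light; A-71915 titration as control.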

[9] = target: Atrial natriuretic peptide receptor 2 (Homo sapiens) (UniProt P20594); experiment: Natriuretic polypeptide receptor (hNpr2) antagonism - Pilot subtype selectivity assay (AID 1347050; calls by dose curve; note: potency is the fitted concentration of half-maximal effect)
Sequence of Atrial natriuretic peptide receptor 2 (Homo sapiens) (P20594 whole entry, looked up): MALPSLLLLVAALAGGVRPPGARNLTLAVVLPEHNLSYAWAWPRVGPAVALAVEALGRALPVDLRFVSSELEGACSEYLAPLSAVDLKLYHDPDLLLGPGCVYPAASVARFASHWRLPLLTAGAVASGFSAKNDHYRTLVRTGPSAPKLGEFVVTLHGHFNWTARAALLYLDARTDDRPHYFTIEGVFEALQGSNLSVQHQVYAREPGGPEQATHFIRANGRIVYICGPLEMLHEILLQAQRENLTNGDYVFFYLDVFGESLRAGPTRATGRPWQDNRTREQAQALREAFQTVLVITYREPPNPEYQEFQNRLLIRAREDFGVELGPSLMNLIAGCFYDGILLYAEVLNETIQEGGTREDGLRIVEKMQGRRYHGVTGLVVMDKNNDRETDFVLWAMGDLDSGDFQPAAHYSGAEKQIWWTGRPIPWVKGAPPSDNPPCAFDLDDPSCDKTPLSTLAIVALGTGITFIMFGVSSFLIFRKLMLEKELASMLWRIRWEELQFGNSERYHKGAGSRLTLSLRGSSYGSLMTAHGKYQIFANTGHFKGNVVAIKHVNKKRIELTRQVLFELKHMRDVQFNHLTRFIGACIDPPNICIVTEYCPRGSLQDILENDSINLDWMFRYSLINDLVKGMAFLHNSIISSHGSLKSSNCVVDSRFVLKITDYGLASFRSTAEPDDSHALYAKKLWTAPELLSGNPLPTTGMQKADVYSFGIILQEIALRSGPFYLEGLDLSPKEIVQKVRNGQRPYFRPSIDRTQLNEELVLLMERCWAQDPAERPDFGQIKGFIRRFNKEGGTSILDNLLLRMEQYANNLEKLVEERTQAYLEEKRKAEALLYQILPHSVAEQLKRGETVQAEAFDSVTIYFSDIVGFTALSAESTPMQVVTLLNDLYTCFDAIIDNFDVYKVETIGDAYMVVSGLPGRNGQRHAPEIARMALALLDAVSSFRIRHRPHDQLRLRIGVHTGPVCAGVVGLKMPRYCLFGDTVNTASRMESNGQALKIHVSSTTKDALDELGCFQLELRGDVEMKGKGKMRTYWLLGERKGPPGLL
In short: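 Antagonist mode: compounds (LOPAC1280, seven 1:5 dilutions) added 30 min before 1 nM hNppC stimulation of hNpr2-HEK293 cGMP-sensor cells; luminescence read before and 20 min after agonist at ambient temperature.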

[10] = qHTS assay for cell viability of HEK293 cells (AID 743288); conditions: ATP luminescence (CellTiter-Glo), 18 h; max response: hits give low values; note: % is set by controls: 0 for no effect and ±100 for the full control effect; nearly all actives have a fitted effect of over 50% in size
In short: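 HEK293, 18 h, 37 C, ATP luminescence. Cells at 2,000/well were allowed at least 5 h to settle before dosing; CellTiter-Glo developed 30 min at RT.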

[11] = qHTS assay for cell viability of the p53RE-bla HCT-116 cell line (AID 743292); note: % is set by controls: 0 for no effect and ±100 for the full control effect; nearly all actives have a fitted effect of over 55% in size
In short: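 Quantitative high-throughput format: compounds in DMSO were pinned onto p53RE-bla HCT-116 cells (4,000/well) and incubated 16 h at 37 C. Total intracellular ATP, read by CellTiter-Glo luminescence, reflects viable cell number.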

CN(C)C(=O)/N=N/C(=O)N(C)C
inactive: Potency [1] | Potency [2] | Potency [3] | max response [4] -1.96% | Potency [5] | Potency [6] | Potency [7] | Potency [8] | Potency [9]

CC(C)(C)NCC(O)COc1cccc2[nH]c(=O)[nH]c12 (configuration not stated)
inactive: Potency [1] | Potency [2] | Potency [3] | max response [4] 25.5% | Potency [5] | Potency [6] | Potency [7] | Potency [8] | Potency [9]

Nc1ncnc2c1nc(Br)n2C1OC2COP(=O)(O)O[C@@H]2C1O (some centres not stated)
inactive: Potency [1] | Potency [2] | Potency [3] | max response [4] 31.4% | Potency [5] | Potency [6] | Potency [7] | Potency [8] | Potency [9]

Cc1ccc([N+](=O)[O-])cc1S(=O)(=O)N(C)C
inactive: Potency [1] | Potency [2] | Potency [3] | max response [4] 4.81% | Potency [5] | Potency [6] | Potency [7] | Potency [8] | Potency [9]

O=C(O)C1=CCCNC1
inactive: Potency [1] | Potency [2] | Potency [3] | max response [4] 15% | Potency [5] | Potency [6] | Potency [7] | Potency [8] | Potency [9]

COc1cc(/C=C(\C#N)C(=O)Nc2nnc(C(F)(F)F)s2)ccc1OCc1ccc(C(F)(F)F)cc1C(F)(F)F
active: Potency [7] 14.7 µM | Potency [8] 23.9 µM | Potency [9] 16.5 µM
inactive: Potency [1] | Potency [2] | Potency [3] | max response [4] 5.8% | Potency [5] | Potency [6]

CO/N=C(\C(=O)N[C@@H]1C(=O)N2C(C(=O)O)=C(CSc3nc(=O)c(O)nn3C)CSC12)c1csc(N)n1 (some centres not stated)
inactive: Potency [1] | Potency [2] | Potency [3] | max response [4] 32.5% | Potency [5] | Potency [6] | Potency [7] | Potency [8] | Potency [9]

OCC1NCC(O)C(O)C1O (configuration not stated)
inactive: Potency [1] | Potency [2] | Potency [3] | max response [4] 29.9% | Potency [5] | Potency [6] | Potency [7] | Potency [8] | Potency [9]

Nc1ccc(N2C(=O)c3ccccc3C2=O)c(Cl)c1
inactive: Potency [1] | Potency [2] | Potency [3] | max response [4] 6.35% | Potency [5] | Potency [6] | Potency [7] | Potency [8] | Potency [9]

O=c1[nH]c2ccccc2c2ccccc12
inactive: Potency [1] | Potency [2] | Potency [3] | max response [4] 36% | Potency [5] | Potency [6] | Potency [7] | Potency [8] | Potency [9]

O=C(O)c1ccccc1Nc1cccc(OCc2ccc3ccccc3n2)c1
inactive: Potency [1] | Potency [2] | Potency [3] | max response [4] 1.28% | Potency [5] | Potency [6] | Potency [7] | Potency [8] | Potency [9]

Oc1cc(O)c2c(c1)O[C@H](c1ccc(O)c(O)c1)[C@@H](O)C2
inactive: Potency [1] | Potency [2] | Potency [3] | max response [4] -4.64% | Potency [5] | Potency [6] | Potency [7] | Potency [8] | Potency [9]

NC(C(=O)N[C@@H]1C(=O)N2C(C(=O)O)=C(Cl)CS[C@H]12)c1ccccc1 (some centres not stated)
inactive: Potency [1] | Potency [2] | Potency [3] | max response [4] 8.93% | Potency [5] | Potency [6] | Potency [7] | Potency [8] | Potency [9]

CC(/C=C/c1cccc(Oc2ccc(F)cc2)c1)N(O)C(N)=O (configuration not stated)
inactive: Potency [1] | Potency [2] | Potency [3] | max response [4] 13.8% | Potency [5] | Potency [6] | Potency [7] | Potency [8] | Potency [9]

Cn1c(=O)c2[nH]c(C3CCCC3)nc2n(C)c1=O
inactive: Potency [1] | Potency [2] | Potency [3] | max response [4] 9.69% | Potency [5] | Potency [6] | Potency [7] | Potency [8] | Potency [9]

NS(=O)(=O)c1cccc2c1c([N+](=O)[O-])cc1nc(O)c(O)nc12
inactive: Potency [1] | Potency [2] | Potency [3] | max response [4] 24.6% | Potency [5] | Potency [6] | Potency [7] | Potency [8] | Potency [9]

CCCCCCCCCCC(C)(C)C(=O)Nc1c(OC)cc(OC)cc1OC
inactive: Potency [1] | Potency [2] | Potency [3] | max response [4] -6% | Potency [5] | Potency [6] | Potency [7] | Potency [8] | Potency [9]

NCCS(=O)O
inactive: Potency [1] | Potency [2] | Potency [3] | max response [4] 18% | Potency [5] | Potency [6] | Potency [7] | Potency [8] | Potency [9]

O=C(O)c1cc(=O)cc(C(=O)O)[nH]1
inactive: Potency [1] | Potency [3] | Potency [5] | Potency [6] | Potency [7] | Potency [8] | Potency [9]

C=C1C[C@@]23CC[C@H]4[C@@](C)(CCC[C@@]4(C)C(=O)OC4OC(CO)C(O)C(O)C4O)[C@@H]2CC[C@]1(OC1OC(CO)C(O)C(O)C1OC1OC(CO)C(O)C(O)C1O)C3 (some centres not stated)
inactive: Potency [1] | Potency [3] | Potency [5] | Potency [6] | Potency [7] | Potency [8] | Potency [9]

C[C@H](O)C(=O)C1=Nc2c(nc(N)[nH]c2=O)NC1
inactive: Potency [1] | Potency [3] | max response [4] 13.3% | Potency [5] | Potency [6] | Potency [7] | Potency [8] | Potency [9]

NC(=O)c1ccccc1
inactive: Potency [1] | Potency [2] | Potency [3] | max response [4] -3.76% | max response [10] -1.67% | Potency [11] | Potency [5] | Potency [6] | Potency [7] | Potency [8] | Potency [9]

CNc1ncnc2c1ncn2[C@H]1C[C@H](OP(=O)(O)O)[C@@H](COP(=O)(O)O)O1
inactive: Potency [1] | Potency [2] | Potency [3] | max response [4] 21.7% | Potency [5] | Potency [6] | Potency [7] | Potency [8] | Potency [9]

NC(Cc1cccc(-c2ccccc2CP(=O)(O)O)c1)C(=O)O (configuration not stated)
inactive: Potency [1] | Potency [3] | max response [4] 13.4% | Potency [5] | Potency [6] | Potency [7] | Potency [8] | Potency [9]
